Assay results as given in PubChem BioAssay AID1159580 (chemical genetic matrix, 2015).
“And” between values parts separate entries of the source, which are not always exact repeats. Identical values can stand only once. Hit rate of the full screen: of about 5,500 compounds, about 2,000 (36%) were called active. Inconclusive results (about 18%) are left out. No stated cut-off is given here; in the data, active means normalized growth mostly below about 0.91 (no sharp cut-off); inconclusive means no clear call, values can overlap the other calls; inactive means mostly above about 0.92. The list shows a part of the results.

Assay: chemical genetic growth profiling, strain panel (AID 1159580);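 further: tested at 20 µM; growth read once vehicle control cultures reached saturation at 30 °C; 1 = growth at the plate median or of vehicle wells; lower values mean less growth of the strain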
Conditions: growth OD

Measured: normalized growth

NC(N)=Nc1nc(CSCCC(N)=NS(N)(=O)=O)cs1
inactive: S. cerevisiae deletion strains, locus YKL009W, strain mrt4, active compounds read low 1.04 | S. cerevisiae deletion strains, locus YKL068W, active compounds read low 1.01 | S. cerevisiae deletion strains, locus YKL085W, strain MDH1 (second series), active compounds read low 0.987 | S. cerevisiae deletion strains, locus YKL085W, strain MDH1, active compounds read low 0.987 | S. cerevisiae deletion strains, locus YKL160W, strain elf1, active compounds read low 0.974 | S. cerevisiae deletion strains, locus YKL190W, strain CNB1, active compounds read low 1 | S. cerevisiae deletion strains, locus YKR001C, strain vps1, active compounds read low 1.01 | S. cerevisiae deletion strains, locus YKR026C, strain gcn3, active compounds read low 0.981 | S. cerevisiae deletion strains, locus YKR091W, strain srl3, active compounds read low 0.97 | S. cerevisiae deletion strains, locus YLL001W, strain dnm1, active compounds read low 0.933 | S. cerevisiae deletion strains, locus YLL026W, active compounds read low 0.992 | S. cerevisiae deletion strains, locus YLL041C, strain sdh2, active compounds read low 0.995 | S. cerevisiae deletion strains, locus YLR027C, strain aat2, active compounds read low 0.987 | S. cerevisiae deletion strains, locus YLR039C, strain RIC1, active compounds read low 0.979 | S. cerevisiae deletion strains, locus YLR058C, strain SHM2, active compounds read low 1.02 | S. cerevisiae deletion strains, locus YLR102C, strain apc9, active compounds read low 1.01 | S. cerevisiae deletion strains, locus YLR113W, strain HOG1, active compounds read low 0.97 | S. cerevisiae deletion strains, locus YLR221C, strain rsa3, active compounds read low 0.99 | S. cerevisiae deletion strains, locus YLR258W, strain gsy2, active compounds read low 0.998 | S. cerevisiae deletion strains, locus YLR262C, strain YPT6 (second series), active compounds read low 0.961 | S. cerevisiae deletion strains, locus YLR262C, strain YPT6, active compounds read low 0.979 | S. cerevisiae deletion strains, locus YLR268W, strain sec22, active compounds read low 1.05 | S. cerevisiae deletion strains, locus YLR320W, strain mms22, active compounds read low 1.01 | S. cerevisiae deletion strains, locus YLR330W, strain CHS5, active compounds read low 0.996 | S. cerevisiae deletion strains, locus YLR342W, strain FKS1 (second series), active compounds read low 1.02 | S. cerevisiae deletion strains, locus YLR342W, strain FKS1, active compounds read low 0.983 | S. cerevisiae deletion strains, locus YLR357W, strain rsc2, active compounds read low 1.04 | S. cerevisiae deletion strains, locus YLR370C, strain arc18, active compounds read low 0.972 | S. cerevisiae deletion strains, locus YLR371W, strain rom2, active compounds read low 1.01 | S. cerevisiae deletion strains, locus YLR384C, strain iki3, active compounds read low 0.963 | S. cerevisiae deletion strains, locus YLR418C, strain cdc73, active compounds read low 0.999 | S. cerevisiae deletion strains, locus YML016C, strain PPZ1, active compounds read low 0.997 | S. cerevisiae deletion strains, locus YML032C, strain rad52, active compounds read low 1.02 | S. cerevisiae deletion strains, locus YML120C, strain ndi1, active compounds read low 0.977 | S. cerevisiae deletion strains, locus YML124C, strain tub3, active compounds read low 1 | S. cerevisiae deletion strains, locus YMR058W, strain fet3, active compounds read low 0.991 | S. cerevisiae deletion strains, locus YMR078C, strain ctf18, active compounds read low 1.02 | S. cerevisiae deletion strains, locus YMR125W, strain sto1, active compounds read low 0.956 | S. cerevisiae deletion strains, locus YMR129W, active compounds read low 0.99 | S. cerevisiae deletion strains, locus YMR205C, strain PFK2, active compounds read low 0.988 | S. cerevisiae deletion strains, locus YMR223W, strain ubp8, active compounds read low 1.01 | S. cerevisiae deletion strains, locus YMR231W, strain pep5, active compounds read low 0.971 | S. cerevisiae deletion strains, locus YMR263W, strain SAP30, active compounds read low 1.01 | S. cerevisiae deletion strains, locus YMR307W, strain GAS1, active compounds read low 0.95 | S. cerevisiae deletion strains, locus YNL067W, strain RPL9B, active compounds read low 1.01 | S. cerevisiae deletion strains, locus YNL071W, strain lat1, active compounds read low 0.996 | S. cerevisiae deletion strains, locus YNL128W, strain TEP1, active compounds read low 1.01 | S. cerevisiae deletion strains, locus YNL153C, strain GIM3, active compounds read low 1.01 | S. cerevisiae deletion strains, locus YNL175C, strain NOP13, active compounds read low 1.01 | S. cerevisiae deletion strains, locus YNL183C, strain NPR1, active compounds read low 0.931 | S. cerevisiae deletion strains, locus YNL197C, strain WHI3, active compounds read low 1.01 | S. cerevisiae deletion strains, locus YNL209W, strain ssb2, active compounds read low 0.993 | S. cerevisiae deletion strains, locus YNL224C, strain SQS1, active compounds read low 0.986 | S. cerevisiae deletion strains, locus YNL233W, strain BNI4, active compounds read low 1.01 | S. cerevisiae deletion strains, locus YNL248C, strain rpa49, active compounds read low 0.994 | S. cerevisiae deletion strains, locus YNL250W, strain rad50, active compounds read low 1 | S. cerevisiae deletion strains, locus YNL271C, strain bni1, active compounds read low 1.01 | S. cerevisiae deletion strains, locus YNL298W, strain CLA4, active compounds read low 1.02 | S. cerevisiae deletion strains, locus YNL307C, strain MCK1, active compounds read low 1.01 | S. cerevisiae deletion strains, locus YNL322C, strain KRE1 (second series), active compounds read low 0.963 | S. cerevisiae deletion strains, locus YNL322C, strain KRE1, active compounds read low 1 and 1.01 | S. cerevisiae deletion strains, locus YNR049C, strain mso1, active compounds read low 0.972 | S. cerevisiae deletion strains, locus YNR052C, strain pop2, active compounds read low 1.02 | S. cerevisiae deletion strains, locus YOL006C, strain TOP1, active compounds read low 1.06 | S. cerevisiae deletion strains, locus YOL012C, strain htz1 0.851 | S. cerevisiae deletion strains, locus YOL147C, strain pex11, active compounds read low 1.01 | S. cerevisiae deletion strains, locus YOR001W, strain rrp6, active compounds read low 0.972 | S. cerevisiae deletion strains, locus YOR061W, strain CKA2, active compounds read low 1 | S. cerevisiae deletion strains, locus YOR069W, strain VPS5, active compounds read low 1.01 | S. cerevisiae deletion strains, locus YOR070C, strain gyp1, active compounds read low 0.982 | S. cerevisiae deletion strains, locus YOR080W, strain dia2, active compounds read low 0.97 | S. cerevisiae deletion strains, locus YOR083W, strain WHI5 (second series), active compounds read low 0.992 | S. cerevisiae deletion strains, locus YOR083W, strain WHI5, active compounds read low 0.965 | S. cerevisiae deletion strains, locus YOR106W, strain vam3, active compounds read low 0.96 | S. cerevisiae deletion strains, locus YOR136W, strain idh2, active compounds read low 1 | S. cerevisiae deletion strains, locus YOR144C, strain elg1, active compounds read low 1.01 | S. cerevisiae deletion strains, locus YOR184W, strain ser1, active compounds read low 1 | S. cerevisiae deletion strains, locus YOR231W, strain MKK1, active compounds read low 0.959 | S. cerevisiae deletion strains, locus YOR265W, strain rbl2, active compounds read low 0.986 | S. cerevisiae deletion strains, locus YOR270C, strain vph1, active compounds read low 0.966 | S. cerevisiae deletion strains, locus YOR290C, strain snf2, active compounds read low 1 | S. cerevisiae deletion strains, locus YOR316C, strain cot1, active compounds read low 1 | S. cerevisiae deletion strains, locus YPL051W, strain arl3, active compounds read low 0.99 | S. cerevisiae deletion strains, locus YPL055C, strain LGE1, active compounds read low 0.97 | S. cerevisiae deletion strains, locus YPL078C, strain atp4, active compounds read low 0.968 | S. cerevisiae deletion strains, locus YPL106C, strain sse1, active compounds read low 0.999 | S. cerevisiae deletion strains, locus YPL240C, strain hsp82, active compounds read low 1 | S. cerevisiae deletion strains, locus YPL241C, strain CIN2, active compounds read low 0.997 and 1.01 | S. cerevisiae deletion strains, locus YPL256C, strain CLN2, active compounds read low 0.961 | S. cerevisiae deletion strains, locus YPR119W, strain clb2, active compounds read low 1 | S. cerevisiae deletion strains, locus YPR141C, strain kar3, active compounds read low 1 | S. cerevisiae deletion strains, locus YPR163C, strain tif3, active compounds read low 1.02 | S. cerevisiae deletion strains, locus YPR167C, strain met16, active compounds read low 1.01 | S. cerevisiae deletion strains, strain wtn01, active compounds read low 1.02 | S. cerevisiae strains, strain wild type, active compounds read low 1
